Common to all, as to test: DAPPL (digital affinity profiling via proximity ligation, sequencing); 10 mM Tris-HCl pH 7.5, 50 mM NaCl, 1 mM DTT, 4% glycerol, room temperature, 30 min; GST-TFs on glutathione beads, 16-mer random dsDNA library, 0.1% formaldehyde crosslink after washing; high values mean tight binding
Holding throughout (conditions): protein: recombinant; tags: N-terminal GST; dsDNA, one strand shown

The target in assay [1] is T1, FEV (Homo sapiens, UniProt Q99581 1-238).
T1 sequence: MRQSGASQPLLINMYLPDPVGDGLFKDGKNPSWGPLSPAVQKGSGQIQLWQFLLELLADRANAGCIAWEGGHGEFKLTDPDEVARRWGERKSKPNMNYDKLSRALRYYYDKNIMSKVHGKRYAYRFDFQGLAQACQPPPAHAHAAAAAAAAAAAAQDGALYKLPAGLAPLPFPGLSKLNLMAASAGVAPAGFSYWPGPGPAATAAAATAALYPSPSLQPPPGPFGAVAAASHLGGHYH
A digest of the protocol:
(§1)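 In yeast, human transcription factors were expressed with a GST fusion, then pulled down on glutathione beads and given DNA barcodes. Pooled with a tag-only sample, they were exposed to 200 nmole of a 16-mer random double-stranded DNA library (Tris/NaCl/DTT/glycerol buffer, room temperature, 30 min), washed, crosslinked with 0.1% formaldehyde, proximity-ligated using BsaI/T4 ligase for 1 h at 37 °C, PCR-amplified and read on an Illumina NextSeq500. Each hexamer's frequency of reads for a factor, divided by the matching frequency for the tag-only sample, gives the binding signal.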

Assay [2] deals with ETV5 (Homo sapiens, UniProt P41161 1-510). The essentials:
as §1

Assay [3] addresses T2, SPIC (Homo sapiens, UniProt Q8N5J4 1-248).
T2 sequence: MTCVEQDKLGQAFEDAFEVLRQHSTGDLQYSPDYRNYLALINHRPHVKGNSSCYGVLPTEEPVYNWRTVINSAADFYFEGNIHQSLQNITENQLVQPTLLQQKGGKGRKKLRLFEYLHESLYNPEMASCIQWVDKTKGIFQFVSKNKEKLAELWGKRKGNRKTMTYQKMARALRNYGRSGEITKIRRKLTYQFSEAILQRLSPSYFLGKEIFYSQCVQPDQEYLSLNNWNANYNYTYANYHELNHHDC
The essentials:
as §1

Assay [4] deals with ELF4 (Homo sapiens, UniProt Q99607 1-663). The essentials: as §1
Sequence of ELF4 (Q99607 whole entry): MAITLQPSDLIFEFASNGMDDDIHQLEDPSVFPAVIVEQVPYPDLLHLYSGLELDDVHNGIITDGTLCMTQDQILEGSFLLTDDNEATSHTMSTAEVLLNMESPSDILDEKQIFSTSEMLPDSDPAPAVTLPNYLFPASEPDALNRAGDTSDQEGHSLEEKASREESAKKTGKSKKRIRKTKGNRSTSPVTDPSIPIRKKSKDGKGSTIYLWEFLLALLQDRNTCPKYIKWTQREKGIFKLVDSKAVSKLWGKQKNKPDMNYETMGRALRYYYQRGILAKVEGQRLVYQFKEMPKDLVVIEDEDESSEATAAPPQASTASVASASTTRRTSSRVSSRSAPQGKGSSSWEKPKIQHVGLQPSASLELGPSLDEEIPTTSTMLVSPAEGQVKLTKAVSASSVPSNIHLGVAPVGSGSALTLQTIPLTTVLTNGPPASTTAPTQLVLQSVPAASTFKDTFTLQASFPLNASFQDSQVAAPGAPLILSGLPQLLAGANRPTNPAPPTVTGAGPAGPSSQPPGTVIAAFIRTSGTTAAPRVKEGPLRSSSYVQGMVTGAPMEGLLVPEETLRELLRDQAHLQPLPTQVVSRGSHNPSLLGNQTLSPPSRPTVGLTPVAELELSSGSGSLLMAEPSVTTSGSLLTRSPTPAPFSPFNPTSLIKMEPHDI
For assay [5], the target named is T3, ELK4 (Homo sapiens, UniProt P28324-2 1-405).
T3 sequence: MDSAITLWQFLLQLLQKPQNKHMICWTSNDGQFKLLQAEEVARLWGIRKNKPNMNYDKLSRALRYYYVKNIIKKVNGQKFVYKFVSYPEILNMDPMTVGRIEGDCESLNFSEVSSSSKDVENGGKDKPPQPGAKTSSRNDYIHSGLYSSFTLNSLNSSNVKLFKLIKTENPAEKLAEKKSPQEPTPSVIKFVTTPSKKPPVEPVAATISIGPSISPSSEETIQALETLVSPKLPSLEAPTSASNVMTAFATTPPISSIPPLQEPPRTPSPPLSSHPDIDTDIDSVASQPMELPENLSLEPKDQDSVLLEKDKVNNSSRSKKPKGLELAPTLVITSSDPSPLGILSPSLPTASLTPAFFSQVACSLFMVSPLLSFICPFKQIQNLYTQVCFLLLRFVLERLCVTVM
The essentials:
as §1

In assay [6] the target is T4, ETV2 (Homo sapiens, UniProt O00321 1-342).
T4 sequence: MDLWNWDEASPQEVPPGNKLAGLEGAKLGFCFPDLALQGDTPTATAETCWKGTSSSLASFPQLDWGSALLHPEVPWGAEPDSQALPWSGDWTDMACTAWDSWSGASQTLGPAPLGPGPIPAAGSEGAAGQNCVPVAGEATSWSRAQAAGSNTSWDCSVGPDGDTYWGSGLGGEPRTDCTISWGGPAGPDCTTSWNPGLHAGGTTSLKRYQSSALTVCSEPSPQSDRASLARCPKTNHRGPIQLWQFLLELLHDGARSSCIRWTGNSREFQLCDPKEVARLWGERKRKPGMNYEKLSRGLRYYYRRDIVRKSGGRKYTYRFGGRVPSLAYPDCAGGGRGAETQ
A digest of the protocol: as §1

Assay [7] concerns the target T5, ELF3 (Homo sapiens, UniProt P78545 1-371).
T5 sequence: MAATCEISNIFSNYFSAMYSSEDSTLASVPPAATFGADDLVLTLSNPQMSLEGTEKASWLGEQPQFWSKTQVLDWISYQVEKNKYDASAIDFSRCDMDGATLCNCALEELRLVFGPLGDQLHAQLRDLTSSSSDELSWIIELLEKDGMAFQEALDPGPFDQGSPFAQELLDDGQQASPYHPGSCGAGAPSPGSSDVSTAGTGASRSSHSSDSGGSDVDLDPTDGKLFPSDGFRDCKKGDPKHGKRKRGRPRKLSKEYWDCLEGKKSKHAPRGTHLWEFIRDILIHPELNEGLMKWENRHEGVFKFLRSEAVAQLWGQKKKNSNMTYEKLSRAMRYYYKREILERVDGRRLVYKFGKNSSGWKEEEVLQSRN
A digest of the protocol:
as §1

Assay [8] concerns the target ETV1 (Homo sapiens, UniProt P50549 1-477). A digest of the protocol:
as §1

Sequence of ETV5 (P41161 whole entry): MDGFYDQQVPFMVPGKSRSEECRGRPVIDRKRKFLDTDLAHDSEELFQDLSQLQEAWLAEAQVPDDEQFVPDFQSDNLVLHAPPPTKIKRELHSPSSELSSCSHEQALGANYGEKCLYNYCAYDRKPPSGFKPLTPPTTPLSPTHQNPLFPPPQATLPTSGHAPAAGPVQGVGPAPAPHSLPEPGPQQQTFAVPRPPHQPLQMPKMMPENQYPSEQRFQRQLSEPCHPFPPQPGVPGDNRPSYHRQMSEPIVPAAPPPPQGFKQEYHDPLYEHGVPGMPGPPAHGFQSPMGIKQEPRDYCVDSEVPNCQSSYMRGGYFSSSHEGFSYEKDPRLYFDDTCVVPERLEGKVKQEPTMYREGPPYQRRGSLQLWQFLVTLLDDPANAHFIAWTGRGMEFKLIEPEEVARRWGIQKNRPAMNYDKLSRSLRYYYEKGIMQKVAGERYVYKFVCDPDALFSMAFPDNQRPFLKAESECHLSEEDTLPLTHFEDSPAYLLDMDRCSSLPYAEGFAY
Sequence of ETV1 (P50549 whole entry): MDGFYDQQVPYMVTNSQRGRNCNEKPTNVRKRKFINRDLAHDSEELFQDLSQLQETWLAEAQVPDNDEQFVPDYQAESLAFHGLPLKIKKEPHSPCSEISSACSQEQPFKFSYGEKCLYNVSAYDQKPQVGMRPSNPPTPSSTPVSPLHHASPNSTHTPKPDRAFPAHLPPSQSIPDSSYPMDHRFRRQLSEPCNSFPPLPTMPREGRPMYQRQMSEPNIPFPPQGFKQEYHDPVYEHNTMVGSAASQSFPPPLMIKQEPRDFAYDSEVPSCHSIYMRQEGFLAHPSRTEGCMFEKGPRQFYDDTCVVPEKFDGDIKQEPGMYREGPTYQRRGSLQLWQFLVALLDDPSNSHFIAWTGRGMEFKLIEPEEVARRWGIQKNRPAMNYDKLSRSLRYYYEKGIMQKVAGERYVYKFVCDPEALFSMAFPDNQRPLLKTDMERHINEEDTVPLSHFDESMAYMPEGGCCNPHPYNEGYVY

With CACGCC, the binding signal in assay [1] was 1.19 fold enrichment (6-mer frequency, TF over GST control); in assay [2] it was 1.17 fold enrichment (6-mer frequency, TF over GST control); in assay [3], 1.01 fold enrichment (6-mer frequency, TF over GST control); in assay [4], 1.25 fold enrichment (6-mer frequency, TF over GST control); in assay [5], 1.24 fold enrichment (6-mer frequency, TF over GST control); in assay [6], 1.22 fold enrichment (6-mer frequency, TF over GST control). Besides, the binding signal in assay [7] is 1.27 fold enrichment (6-mer frequency, TF over GST control); in assay [8], 1.19 fold enrichment (6-mer frequency, TF over GST control).
Take ACCTCA: the binding signal in assay [1] is 1.17 fold enrichment (6-mer frequency, TF over GST control); in assay [2], 1.16 fold enrichment (6-mer frequency, TF over GST control); in assay [3], 1.33 fold enrichment (6-mer frequency, TF over GST control); in assay [4], 1.2 fold enrichment (6-mer frequency, TF over GST control); in assay [5], 1.26 fold enrichment (6-mer frequency, TF over GST control); in assay [6], 1.2 fold enrichment (6-mer frequency, TF over GST control). Further, the binding signal in assay [7] was 1.24 fold enrichment (6-mer frequency, TF over GST control); in assay [8], 1.32 fold enrichment (6-mer frequency, TF over GST control).
TGCCAC: the binding signal in assay [1] is 1.32 fold enrichment (6-mer frequency, TF over GST control); in assay [2], 1.14 fold enrichment (6-mer frequency, TF over GST control); in assay [3], 1.19 fold enrichment (6-mer frequency, TF over GST control); in assay [4], 1.26 fold enrichment (6-mer frequency, TF over GST control); in assay [5], 1.42 fold enrichment (6-mer frequency, TF over GST control); in assay [6], 1.14 fold enrichment (6-mer frequency, TF over GST control). In addition, the binding signal in assay [7] is 1.44 fold enrichment (6-mer frequency, TF over GST control); in assay [8], 1.26 fold enrichment (6-mer frequency, TF over GST control).
For the sequence ACATGT, the binding signal in assay [1] was 1.03 fold enrichment (6-mer frequency, TF over GST control); in assay [2], 1.16 fold enrichment (6-mer frequency, TF over GST control); in assay [3] it was 1.13 fold enrichment (6-mer frequency, TF over GST control); in assay [4] it was 1.15 fold enrichment (6-mer frequency, TF over GST control); in assay [5], 1.27 fold enrichment (6-mer frequency, TF over GST control); in assay [6], 1.21 fold enrichment (6-mer frequency, TF over GST control). Moreover, the binding signal in assay [7] is 1.02 fold enrichment (6-mer frequency, TF over GST control); in assay [8] it was 1.09 fold enrichment (6-mer frequency, TF over GST control).
On to TGCATC, for which the binding signal in assay [1] is 1.33 fold enrichment (6-mer frequency, TF over GST control); in assay [2] it was 1.39 fold enrichment (6-mer frequency, TF over GST control); in assay [3], 1.46 fold enrichment (6-mer frequency, TF over GST control); in assay [4] it was 1.31 fold enrichment (6-mer frequency, TF over GST control); in assay [5], 1.22 fold enrichment (6-mer frequency, TF over GST control); in assay [6] it was 1.33 fold enrichment (6-mer frequency, TF over GST control). The binding signal in assay [7] is 1.3 fold enrichment (6-mer frequency, TF over GST control); in assay [8], 1.4 fold enrichment (6-mer frequency, TF over GST control).
With CCTGTG, the binding signal in assay [1] was 1.11 fold enrichment (6-mer frequency, TF over GST control); in assay [2] it was 1.07 fold enrichment (6-mer frequency, TF over GST control); in assay [3] it was 1.32 fold enrichment (6-mer frequency, TF over GST control); in assay [4] it was 1.11 fold enrichment (6-mer frequency, TF over GST control); in assay [5], 1.22 fold enrichment (6-mer frequency, TF over GST control); in assay [6], 1.11 fold enrichment (6-mer frequency, TF over GST control). Further, the binding signal is 1 fold enrichment (6-mer frequency, TF over GST control) in assay [7] and 1.12 fold enrichment (6-mer frequency, TF over GST control) in assay [8].
For CGTCAA, the binding signal in assay [1] was 1.08 fold enrichment (6-mer frequency, TF over GST control); in assay [2], 1.08 fold enrichment (6-mer frequency, TF over GST control); in assay [3], 1.19 fold enrichment (6-mer frequency, TF over GST control); in assay [4], 1.15 fold enrichment (6-mer frequency, TF over GST control); in assay [5] it was 1.12 fold enrichment (6-mer frequency, TF over GST control); in assay [6] it was 1.2 fold enrichment (6-mer frequency, TF over GST control). Moreover, the binding signal in assay [7] was 1.2 fold enrichment (6-mer frequency, TF over GST control); in assay [8] it was 1.12 fold enrichment (6-mer frequency, TF over GST control).
In the case of GCTGAC, the binding signal in assay [1] was 1.12 fold enrichment (6-mer frequency, TF over GST control); in assay [2], 1.03 fold enrichment (6-mer frequency, TF over GST control); in assay [3], 1.1 fold enrichment (6-mer frequency, TF over GST control); in assay [4] it was 1.1 fold enrichment (6-mer frequency, TF over GST control); in assay [5], 1.05 fold enrichment (6-mer frequency, TF over GST control); in assay [6] it was 1.38 fold enrichment (6-mer frequency, TF over GST control). The binding signal in assay [7] is 1.27 fold enrichment (6-mer frequency, TF over GST control); in assay [8] it was 1.03 fold enrichment (6-mer frequency, TF over GST control).

The record behind these values is article PMC7862700, “An all-to-all approach to the identification of sequence-specific readers for epigenetic DNA modifications on cytosine”.
